Key:
Experiment in all cases: log2 ratio of Biotin-Ahx-Ub-VS probe labelling (fragment/DMSO); higher = less target engagement (more negative = stronger competition), active = hit call of the paper (q ≤ 0.05, log2 ratio ≤ -1)
Conditions in all cases: compound concentration: 200 uM; treatment time: 3 h
USP9X = USP9X (UniProt Q93008)
Summary of the method: (§1)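 HEK293T lysate (495 µg per sample, in Tris/CHAPS/IGEPAL buffer with protease inhibitors) was treated in triplicate with fragment at 200 µM or with DMSO for 3 h. It was then treated with Biotin-Ahx-Ub-VS (0.5 µM final) for 1 h. Labelled DUBs were NeutrAvidin-enriched, digested with LysC and trypsin, and run by diaPASEF LC-MS/MS. Spectronaut label-free quantities were global-median-normalised. Values are average log2 ratios fragment/DMSO by unpaired t-test, using proteins with ≥2 unique peptides.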

UniProt O00487 = biological target: UniProt O00487
Summary of the method: as §1

UniProt O00507 = biological target: UniProt O00507
Summary of the method: as §1

UniProt P51784 = biological target: UniProt P51784
Summary of the method: as §1

UniProt Q5T2D3 = biological target: T1, UniProt Q5T2D3
T1 sequence (whole entry): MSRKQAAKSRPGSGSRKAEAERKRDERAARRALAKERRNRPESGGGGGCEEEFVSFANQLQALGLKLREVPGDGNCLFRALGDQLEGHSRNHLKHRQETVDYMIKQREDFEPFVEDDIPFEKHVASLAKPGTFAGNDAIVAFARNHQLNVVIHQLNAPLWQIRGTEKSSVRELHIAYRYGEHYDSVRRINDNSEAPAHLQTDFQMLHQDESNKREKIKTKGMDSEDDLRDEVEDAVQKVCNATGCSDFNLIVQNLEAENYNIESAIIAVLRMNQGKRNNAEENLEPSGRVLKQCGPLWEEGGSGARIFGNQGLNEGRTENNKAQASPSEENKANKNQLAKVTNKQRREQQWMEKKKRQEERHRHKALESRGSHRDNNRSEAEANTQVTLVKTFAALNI
Summary of the method: as §1

UniProt Q8TE49 = biological target: T2, UniProt Q8TE49
T2 sequence (whole entry): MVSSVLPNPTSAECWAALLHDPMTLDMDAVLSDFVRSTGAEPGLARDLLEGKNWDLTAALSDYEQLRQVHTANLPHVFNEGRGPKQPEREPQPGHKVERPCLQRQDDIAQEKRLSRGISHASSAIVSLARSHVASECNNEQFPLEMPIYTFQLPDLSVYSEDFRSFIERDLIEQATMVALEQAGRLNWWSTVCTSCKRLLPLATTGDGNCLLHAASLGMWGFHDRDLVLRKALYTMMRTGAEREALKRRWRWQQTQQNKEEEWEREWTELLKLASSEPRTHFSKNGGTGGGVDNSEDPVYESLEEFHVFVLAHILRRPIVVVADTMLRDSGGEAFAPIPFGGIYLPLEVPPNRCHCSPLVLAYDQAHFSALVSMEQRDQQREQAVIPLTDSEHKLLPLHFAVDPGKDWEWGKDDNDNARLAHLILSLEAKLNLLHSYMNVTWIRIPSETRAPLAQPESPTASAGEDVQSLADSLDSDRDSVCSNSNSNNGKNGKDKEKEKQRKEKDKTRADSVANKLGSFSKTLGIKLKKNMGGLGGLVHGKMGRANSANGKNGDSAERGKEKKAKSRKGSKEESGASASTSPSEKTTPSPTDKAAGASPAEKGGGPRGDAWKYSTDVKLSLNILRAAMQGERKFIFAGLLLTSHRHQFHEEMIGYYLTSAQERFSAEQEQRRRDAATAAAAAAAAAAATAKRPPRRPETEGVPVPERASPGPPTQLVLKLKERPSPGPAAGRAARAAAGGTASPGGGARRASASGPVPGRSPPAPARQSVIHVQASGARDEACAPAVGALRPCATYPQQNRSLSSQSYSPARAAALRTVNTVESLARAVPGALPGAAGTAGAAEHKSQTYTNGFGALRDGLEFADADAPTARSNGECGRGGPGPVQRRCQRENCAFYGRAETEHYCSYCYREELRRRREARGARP
Summary of the method: as §1

UniProt Q9P2H5 = biological target: T3, UniProt Q9P2H5
T3 sequence (whole entry): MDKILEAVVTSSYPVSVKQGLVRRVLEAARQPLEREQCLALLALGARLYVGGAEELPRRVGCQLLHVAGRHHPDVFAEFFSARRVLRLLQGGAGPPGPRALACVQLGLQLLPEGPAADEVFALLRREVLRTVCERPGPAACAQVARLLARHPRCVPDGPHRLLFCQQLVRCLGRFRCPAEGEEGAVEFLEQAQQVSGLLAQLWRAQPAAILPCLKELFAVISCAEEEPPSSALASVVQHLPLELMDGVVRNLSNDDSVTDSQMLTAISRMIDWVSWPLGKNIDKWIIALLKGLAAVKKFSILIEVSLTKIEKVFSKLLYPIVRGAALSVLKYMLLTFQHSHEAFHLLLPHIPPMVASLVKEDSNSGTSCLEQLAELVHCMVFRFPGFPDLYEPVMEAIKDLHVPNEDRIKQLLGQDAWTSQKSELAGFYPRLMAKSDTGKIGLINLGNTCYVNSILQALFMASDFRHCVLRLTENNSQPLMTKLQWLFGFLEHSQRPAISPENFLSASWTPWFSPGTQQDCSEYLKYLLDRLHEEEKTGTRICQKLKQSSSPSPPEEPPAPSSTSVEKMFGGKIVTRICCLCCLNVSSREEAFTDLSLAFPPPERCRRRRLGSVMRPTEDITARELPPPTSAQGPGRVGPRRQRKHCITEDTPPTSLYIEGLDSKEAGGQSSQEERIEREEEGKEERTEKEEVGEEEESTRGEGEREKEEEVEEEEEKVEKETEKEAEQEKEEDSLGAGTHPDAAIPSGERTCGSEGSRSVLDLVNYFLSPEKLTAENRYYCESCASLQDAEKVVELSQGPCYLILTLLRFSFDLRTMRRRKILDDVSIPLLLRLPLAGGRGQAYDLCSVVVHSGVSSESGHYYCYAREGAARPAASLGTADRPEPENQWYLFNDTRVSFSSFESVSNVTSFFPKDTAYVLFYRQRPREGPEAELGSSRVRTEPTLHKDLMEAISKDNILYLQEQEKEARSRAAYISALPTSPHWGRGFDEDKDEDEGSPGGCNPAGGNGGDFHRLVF
Summary of the method: as §1

UniProt Q9UGI0 = biological target: T4, UniProt Q9UGI0
T4 sequence (whole entry): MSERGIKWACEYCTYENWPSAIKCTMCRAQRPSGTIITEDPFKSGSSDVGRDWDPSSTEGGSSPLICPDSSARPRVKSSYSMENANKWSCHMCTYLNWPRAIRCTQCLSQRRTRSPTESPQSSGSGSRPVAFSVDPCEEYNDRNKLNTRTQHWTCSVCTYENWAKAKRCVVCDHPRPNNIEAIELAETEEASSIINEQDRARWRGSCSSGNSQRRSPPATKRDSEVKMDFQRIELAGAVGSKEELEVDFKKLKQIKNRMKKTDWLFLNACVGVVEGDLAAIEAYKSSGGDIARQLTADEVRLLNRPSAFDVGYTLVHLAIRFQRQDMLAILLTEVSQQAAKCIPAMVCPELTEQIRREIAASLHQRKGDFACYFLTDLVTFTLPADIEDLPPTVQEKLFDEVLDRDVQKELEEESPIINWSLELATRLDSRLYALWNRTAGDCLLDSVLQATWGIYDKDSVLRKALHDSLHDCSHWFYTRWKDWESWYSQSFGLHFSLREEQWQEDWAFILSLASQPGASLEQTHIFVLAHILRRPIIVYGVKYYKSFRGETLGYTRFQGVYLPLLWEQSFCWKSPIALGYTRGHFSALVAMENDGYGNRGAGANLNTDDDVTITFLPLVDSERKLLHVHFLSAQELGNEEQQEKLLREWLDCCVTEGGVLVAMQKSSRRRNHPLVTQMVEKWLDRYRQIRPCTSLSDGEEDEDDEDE
Summary of the method: as §1

YOD1 = biological target: T5, YOD1 (UniProt Q5VVQ6)
T5 sequence (whole entry): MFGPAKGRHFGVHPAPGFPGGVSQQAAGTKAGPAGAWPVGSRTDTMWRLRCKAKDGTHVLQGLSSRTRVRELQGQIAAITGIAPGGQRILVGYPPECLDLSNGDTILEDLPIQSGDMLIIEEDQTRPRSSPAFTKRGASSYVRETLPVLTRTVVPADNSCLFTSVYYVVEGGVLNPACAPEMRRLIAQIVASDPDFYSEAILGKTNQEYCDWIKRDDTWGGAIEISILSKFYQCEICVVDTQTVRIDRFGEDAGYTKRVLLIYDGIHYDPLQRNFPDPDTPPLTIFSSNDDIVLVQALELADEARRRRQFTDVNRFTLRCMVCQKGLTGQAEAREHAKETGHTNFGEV
Summary of the method: as §1

Measured: log2 ratio of Biotin-Ahx-Ub-VS probe labelling

USP9X, sequence (Q93008 whole entry, the tested form may be a part): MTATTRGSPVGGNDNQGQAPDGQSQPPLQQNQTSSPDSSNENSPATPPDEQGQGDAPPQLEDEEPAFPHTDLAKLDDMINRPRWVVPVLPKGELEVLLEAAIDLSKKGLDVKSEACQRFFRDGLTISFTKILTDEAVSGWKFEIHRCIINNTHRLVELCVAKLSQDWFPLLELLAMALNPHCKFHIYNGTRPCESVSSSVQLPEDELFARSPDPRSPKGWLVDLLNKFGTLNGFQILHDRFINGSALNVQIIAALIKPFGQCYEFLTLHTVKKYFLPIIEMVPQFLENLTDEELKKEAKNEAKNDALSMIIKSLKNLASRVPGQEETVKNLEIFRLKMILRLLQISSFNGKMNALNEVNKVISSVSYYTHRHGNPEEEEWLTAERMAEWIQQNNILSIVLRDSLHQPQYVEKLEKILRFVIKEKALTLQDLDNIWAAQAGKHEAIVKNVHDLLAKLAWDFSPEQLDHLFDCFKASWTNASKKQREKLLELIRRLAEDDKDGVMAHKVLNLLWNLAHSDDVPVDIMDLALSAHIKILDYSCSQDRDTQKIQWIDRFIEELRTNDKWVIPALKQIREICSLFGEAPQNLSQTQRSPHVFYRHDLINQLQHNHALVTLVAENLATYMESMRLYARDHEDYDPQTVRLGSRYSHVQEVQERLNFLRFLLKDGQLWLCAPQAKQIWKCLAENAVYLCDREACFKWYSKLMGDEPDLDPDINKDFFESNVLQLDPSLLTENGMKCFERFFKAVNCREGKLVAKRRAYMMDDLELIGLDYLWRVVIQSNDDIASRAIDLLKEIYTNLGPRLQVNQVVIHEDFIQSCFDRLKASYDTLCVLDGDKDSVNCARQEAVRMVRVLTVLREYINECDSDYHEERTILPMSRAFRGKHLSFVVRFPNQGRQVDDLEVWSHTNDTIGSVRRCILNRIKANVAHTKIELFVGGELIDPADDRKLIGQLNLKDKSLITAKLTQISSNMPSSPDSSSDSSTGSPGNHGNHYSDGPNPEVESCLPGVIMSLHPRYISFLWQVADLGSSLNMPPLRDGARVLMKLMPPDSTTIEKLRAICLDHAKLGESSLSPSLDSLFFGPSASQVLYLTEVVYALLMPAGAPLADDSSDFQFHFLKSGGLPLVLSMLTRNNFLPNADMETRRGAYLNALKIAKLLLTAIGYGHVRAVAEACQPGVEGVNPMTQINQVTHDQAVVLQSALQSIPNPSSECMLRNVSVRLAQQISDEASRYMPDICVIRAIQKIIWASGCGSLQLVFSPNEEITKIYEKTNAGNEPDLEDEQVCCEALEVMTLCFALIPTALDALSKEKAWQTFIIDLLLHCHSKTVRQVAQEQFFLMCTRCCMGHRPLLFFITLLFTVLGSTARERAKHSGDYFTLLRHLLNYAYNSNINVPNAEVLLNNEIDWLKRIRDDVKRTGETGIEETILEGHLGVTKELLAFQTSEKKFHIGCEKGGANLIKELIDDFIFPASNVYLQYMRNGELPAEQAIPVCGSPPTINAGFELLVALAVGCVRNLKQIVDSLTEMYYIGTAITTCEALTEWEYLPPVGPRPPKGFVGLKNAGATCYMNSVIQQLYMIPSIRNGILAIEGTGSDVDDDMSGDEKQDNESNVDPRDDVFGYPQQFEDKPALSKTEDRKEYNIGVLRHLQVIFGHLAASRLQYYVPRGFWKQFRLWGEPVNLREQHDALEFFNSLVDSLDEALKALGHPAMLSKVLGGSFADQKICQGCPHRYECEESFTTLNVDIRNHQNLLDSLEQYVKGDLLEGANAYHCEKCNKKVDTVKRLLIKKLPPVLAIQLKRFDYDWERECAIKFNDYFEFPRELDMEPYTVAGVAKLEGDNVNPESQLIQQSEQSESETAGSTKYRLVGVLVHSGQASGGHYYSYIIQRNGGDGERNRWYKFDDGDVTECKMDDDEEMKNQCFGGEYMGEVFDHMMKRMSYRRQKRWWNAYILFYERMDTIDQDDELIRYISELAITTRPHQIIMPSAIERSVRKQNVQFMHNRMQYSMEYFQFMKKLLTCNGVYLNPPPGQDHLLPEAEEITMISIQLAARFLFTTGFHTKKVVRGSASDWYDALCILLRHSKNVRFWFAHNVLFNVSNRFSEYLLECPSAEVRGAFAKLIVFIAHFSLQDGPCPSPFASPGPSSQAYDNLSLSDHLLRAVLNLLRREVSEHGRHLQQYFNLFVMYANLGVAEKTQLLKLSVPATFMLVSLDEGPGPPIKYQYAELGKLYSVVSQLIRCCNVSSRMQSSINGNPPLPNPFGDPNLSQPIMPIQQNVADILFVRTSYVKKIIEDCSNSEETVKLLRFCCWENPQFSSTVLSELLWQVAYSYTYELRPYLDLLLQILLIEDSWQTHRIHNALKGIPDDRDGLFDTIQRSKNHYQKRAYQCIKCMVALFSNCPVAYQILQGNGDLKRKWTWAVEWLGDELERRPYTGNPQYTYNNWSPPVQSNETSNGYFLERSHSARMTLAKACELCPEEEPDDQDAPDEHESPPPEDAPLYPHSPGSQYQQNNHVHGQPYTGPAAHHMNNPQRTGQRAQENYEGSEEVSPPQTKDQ
UniProt O00487, sequence (O00487 whole entry): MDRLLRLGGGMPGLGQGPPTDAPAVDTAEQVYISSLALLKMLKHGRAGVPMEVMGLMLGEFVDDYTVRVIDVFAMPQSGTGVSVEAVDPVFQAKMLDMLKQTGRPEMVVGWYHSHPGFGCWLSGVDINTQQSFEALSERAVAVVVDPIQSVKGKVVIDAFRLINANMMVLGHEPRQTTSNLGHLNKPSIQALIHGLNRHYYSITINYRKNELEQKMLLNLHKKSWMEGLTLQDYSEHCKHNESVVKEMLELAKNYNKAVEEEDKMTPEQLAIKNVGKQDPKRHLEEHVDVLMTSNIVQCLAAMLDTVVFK
UniProt P51784, sequence (P51784 whole entry): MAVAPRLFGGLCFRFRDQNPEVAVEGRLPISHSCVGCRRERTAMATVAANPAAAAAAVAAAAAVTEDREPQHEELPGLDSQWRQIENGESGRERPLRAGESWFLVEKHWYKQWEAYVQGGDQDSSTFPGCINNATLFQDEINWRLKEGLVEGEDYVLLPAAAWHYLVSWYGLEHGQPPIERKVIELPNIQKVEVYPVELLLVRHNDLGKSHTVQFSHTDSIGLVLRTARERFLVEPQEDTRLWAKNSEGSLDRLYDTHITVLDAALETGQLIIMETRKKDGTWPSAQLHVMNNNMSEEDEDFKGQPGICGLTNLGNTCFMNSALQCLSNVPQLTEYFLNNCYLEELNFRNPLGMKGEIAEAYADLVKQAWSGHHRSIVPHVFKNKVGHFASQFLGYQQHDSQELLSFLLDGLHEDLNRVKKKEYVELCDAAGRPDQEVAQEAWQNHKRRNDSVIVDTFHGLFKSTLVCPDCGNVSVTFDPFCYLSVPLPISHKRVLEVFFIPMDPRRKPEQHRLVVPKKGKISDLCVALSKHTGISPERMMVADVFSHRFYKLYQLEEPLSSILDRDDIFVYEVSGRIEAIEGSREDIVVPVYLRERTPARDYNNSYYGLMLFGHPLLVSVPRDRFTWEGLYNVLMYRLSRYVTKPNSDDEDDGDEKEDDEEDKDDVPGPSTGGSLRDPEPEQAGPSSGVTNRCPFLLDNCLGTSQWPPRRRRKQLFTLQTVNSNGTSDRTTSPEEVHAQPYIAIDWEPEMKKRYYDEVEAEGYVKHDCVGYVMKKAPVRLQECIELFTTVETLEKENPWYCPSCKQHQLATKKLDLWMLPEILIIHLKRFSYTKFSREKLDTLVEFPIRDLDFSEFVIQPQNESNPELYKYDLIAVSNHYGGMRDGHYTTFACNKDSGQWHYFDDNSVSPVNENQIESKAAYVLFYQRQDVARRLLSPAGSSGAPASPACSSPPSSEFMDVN

CS(=O)(=O)c1ccc(NC(=O)CCl)cc1
inactive: USP9X -0.388 | UniProt O00487 -0.115 | UniProt O00507 -0.0176 | UniProt P51784 -0.0206 | UniProt Q5T2D3 -0.139 | UniProt Q8TE49 -0.443 | UniProt Q9P2H5 -0.192 | UniProt Q9UGI0 -0.87 | YOD1 0.0991
